The record followed here is ChEMBL document CHEMBL3988442, “University of Dundee, Small-Polar-MMV Screening Library” (2021).

Out of some 48,000 compounds screened, about 13,000 (27%) showed an effect of 50% or more. The list shows a part of the results.

This assay has as its system Wolbachia pipientis. In words: Anti-Wolbachia Cell-Based Screen. Also noted: scale not given: in the data most compounds retested in dose-response had high values. The class given is functional. The following applies: 5 µM.
In the case of `COc1ccc(C(=O)N2CCC3(CCC(=O)N(C(C)C)C3)CC2)cc1C`, the “Percent Effect” value is recorded as 7.605%. On to `O=C1CN(Cc2nnc(-c3ccc(Cl)cc3)o2)CCN1`, for which the “Percent Effect” value is given as -10.36%. Consider `CC1CS(=O)(=O)CCN1Cc1ccccc1N(C)C` (stereo not drawn), for which the “Percent Effect” value is -2.207%.

As to `CC1CCCN(CCNC(=O)c2ccn(-c3ccc(F)cc3)n2)C1` (stereo not drawn), the “Percent Effect” value was 89.11%. With `CNC(=O)C1CCCN(c2nc3c(-c4ccccc4)csc3c(=O)[nH]2)C1` (stereo not drawn), the “Percent Effect” value is 3.58%.

Regarding `CC(NCCn1c(=O)oc2ccccc21)c1ccccn1` (stereo not drawn), the “Percent Effect” value is reported as -1.92%. `CS(=O)(=O)N1CCC(Oc2ccc(C(=O)NCC3CCC3)cc2Cl)CC1`: the “Percent Effect” value is -2.678%. `Cc1nn(C)c(C)c1CN(Cc1cccn1-c1cccnc1)C(C)C`: the “Percent Effect” value was -3.784%.

For the compound `O=C(c1cccn1Cc1cccs1)N1CCN(C(=O)C2CC2)CC1`, the “Percent Effect” value was -0.05599%. On to `NC(=O)c1cnn2c1NCC(CNCC1(c3ccccc3)CCCC1)C2` (stereo not drawn), for which the “Percent Effect” value was 95.13%. Next, `CC(C)(C)CCCC(=O)NS(=O)(=O)CC1CC1`: -9.167%.

Regarding `CCC(C)c1csc(NC(=O)c2sc(-c3nnc[nH]3)nc2C)n1` (stereo not drawn), the “Percent Effect” value is reported as -26.52%. Turning to `COc1ccccc1CN(Cc1nc(CC(C)C)no1)C1CC1`, the “Percent Effect” value came out at 68.8%. Turning to `N#Cc1cnn(-c2ccc(C(=O)Nc3ccccn3)cc2)c1N`, the “Percent Effect” value was 2.958%. With `CCC(CNC(=O)NC1CCN(C)CC1)Oc1ccccc1Cl` (stereo not drawn), the “Percent Effect” value is given as 5.674%. `COc1cc(NC(=O)c2cc(C)sc2C)c(C(=O)N(C)C)cc1OC`: the “Percent Effect” value is -0.1136%. Take `N#Cc1cccc(N2CCC(CO)(CCOc3ccccc3)CC2)n1`: the “Percent Effect” value was -8.445%. With `CCN(CC)C(=O)Cn1c(C)cc2nc(SC)n(CC(C)C)c(=O)c21`, the “Percent Effect” value was 2.572%. Consider `Cc1cc(C)n(CC2(CNC(=O)C(c3ccccc3C)N(C)C)CC2)n1` (stereo not drawn), for which the “Percent Effect” value is listed as -3.627%. Consider `COc1ccnc(N2CCN(C(=O)c3cnn(C)c3C3CC3)CC2)n1`, for which the “Percent Effect” value is 4.417%. `c1ccc2nc(N3CCCC3c3nnc4n3CCCCC4)cnc2c1` (stereo not drawn): the “Percent Effect” value is recorded as 231.1%.

Regarding `CN(Cc1nccn1C)C1CCCN(CCCc2ccccc2)C1` (stereo not drawn), the “Percent Effect” value is 7.706%. Take `COCc1nc(C(=O)N2CCCC2c2ccccc2C)cs1` (stereo not drawn): the “Percent Effect” value is 8.95%. As for `Cc1ccc(-c2ncc(C(=O)NCCNc3ncccn3)s2)c(C)c1`, the figure is -5.367%; as for `CCN1CCC2(CN(C(C)=O)CC23CCN(CC2CC2)CC3)C1=O.O=C(O)C(F)(F)F` (stereo not drawn), -51.48%; as for `Cn1cc(CN2CCc3onc(C(=O)N4CCCC4)c3C2)cn1.O=C(O)C(F)(F)F`, 123%. For the compound `CC(C)OCC(=O)N1CCC(c2ncncc2-c2ccnc(N)c2)C1` (stereo not drawn), the “Percent Effect” value is reported as 123.4%. Next, `COc1ccc(C(=O)N2CCOC(Cc3cccc(C(F)(F)F)c3)C2)o1` (stereo not drawn): -4.741%. For `CN(C)C1(CNC(=O)C2CCCN2Cc2ccc(F)cc2)CCOCC1` (stereo not drawn), the “Percent Effect” value is -14.73%. Take `CC(C)C(C(=O)N1CCC2(CC1)CN(C)C(=O)O2)c1ccccc1` (stereo not drawn): the “Percent Effect” value is reported as -0.7993%. As for `CCOc1ccc(C#N)cc1NCC(=O)NC1(C#N)CCCC1`, the “Percent Effect” value is given as 87.98%. For the compound `CC(O)CN1CCC(CN(C)Cc2ccc(C#N)cc2)CC1` (stereo not drawn), the “Percent Effect” value was -6.641%. As to `CS(=O)(=O)c1snnc1C1CCN(Cc2ccncc2)CC1`, the “Percent Effect” value was -7.486%. As for `O=C(O)c1csc(S(=O)(=O)N2CCN(Cc3c(F)cccc3Cl)CC2)c1`, the figure is 1.307%. For `NC(=O)N1CCCN(CC(=O)NCCc2c(F)cccc2F)CC1`, the “Percent Effect” value is reported as -7.896%. `O=C(CSCc1ccccn1)NCC1CC1`: the “Percent Effect” value is 22.7%. With `CCC[C@H]1CN(CCS(C)(=O)=O)C[C@@H]1NC(=O)c1cc(CC)on1`, the “Percent Effect” value is 21.57%. As for `COc1cccc2c1OCC(CNc1cc(N)nc(SC)n1)C2` (stereo not drawn), the figure is 103.8%. On to `CN1C[C@@H](N)C[C@H]1C(=O)N1CCC(CCCc2ccccc2)CC1`, for which the “Percent Effect” value was 99.37%. In the case of `Cc1cnc2c(c1)N(C(=O)c1ccc(=O)n(C)c1)CCO2`, the “Percent Effect” value was determined as 10.48%.

Take `CN(C)CCN1Cc2ncn(C)c2C(COCC(=O)N(C)C)C1` (stereo not drawn): the “Percent Effect” value stood at 87.7%. Next, `Cc1nc(NC(=O)C(C)S(C)(=O)=O)sc1Cc1ccccc1F` (stereo not drawn): -3.086%; `COCCC(=O)N1CCc2nc(N3CCOCC3)nc(NC(C)C)c2C1`: -19.12%; `Cc1ccc(C)c(Oc2ccc(CNC(=O)C3CCS(=O)(=O)C3)cn2)c1` (stereo not drawn): -2.907%. Take `CC(C)C(NC(=O)c1ccc(Cl)cc1Cl)C(=O)Nc1cnn(C)c1` (stereo not drawn): the “Percent Effect” value is 12.86%. Regarding `Fc1cccc(-n2ccc(CN3CCCCC3Cn3cncn3)n2)c1` (stereo not drawn), the “Percent Effect” value is recorded as -7.7%. Take `Cn1ncc(N2CCC(CNC3CC(c4ccccc4)C3)CC2)cc1=O` (stereo not drawn): the “Percent Effect” value is 0.2132%. As for `COCCN1CCC(CNC(=O)C2(C#N)CCCCC2)CC1`, the figure is -10.25%; as for `Cn1nc(CNC(=O)C2CCN(S(C)(=O)=O)CC2)cc1C1CC1`, 134.6%; as for `Cn1cc(CN2CC[C@@H]3[C@@H](CCC(=O)N3CCC3=CCCCC3)C2)cn1`, -6.139%.

Consider `Cn1nccc1-c1ccc2nc(C3CCN(CC4CC4)CC3)nn2c1.O=C(O)C(F)(F)F.O=C(O)C(F)(F)F`, for which the “Percent Effect” value was 97.48%. Turning to `CC(C)COC(=O)N1CCN(C(=O)c2ccc3nccn3c2)CC1`, the “Percent Effect” value is given as -2.651%. `CCOC(=O)C1(Cc2ccc(Cl)cc2)CCN(Cc2ncc[nH]2)CC1`: the “Percent Effect” value is recorded as -10.72%.

For the compound `COc1ccc(C(CO)NC(=O)Nc2cccc(C#N)c2)cc1` (stereo not drawn), the “Percent Effect” value is -8.791%.

`COc1ccc(CC(=O)N2CC[C@@H]3CN(C)S(=O)(=O)[C@@H]3CC2)cc1`: the “Percent Effect” value is 96.9%. Turning to `O=C(NCC1CCCCC1)N1C[C@H]2C[C@H](C(=O)N3CCCC3)[C@@H](C1)O2`, the “Percent Effect” value is -1.453%. As for `CCOC(=O)[C@@H]1[C@@H](O)C(=O)N(C)C12CCN(C(=O)c1ccco1)CC2`, the figure is 104.5%.

Turning to `Cc1ccc2c(c1)OCCN2C(=O)c1ccc(=O)n(C)c1`, the “Percent Effect” value is 10.97%. With `O=c1cc(Cn2ccnc2)nc2n1CCCN(Cc1ccsc1)C2`, the “Percent Effect” value was 9.464%.

Regarding `Cc1nc(C(=O)N2C[C@@H]3COC[C@]3(COCc3cccnc3)C2)cs1`, the “Percent Effect” value is -15.42%.

As for `O=C(Nc1cccc(F)c1)C1CCN(Cc2noc(C3CC3)n2)CC1`, the “Percent Effect” value was -5.725%.

Take `Cc1cccc(-c2nc(C)nn2CN2CCN(S(C)(=O)=O)CC2)c1`: the “Percent Effect” value is given as -9.044%. For `Cc1ccccc1C(=O)N1Cc2c(Cn3ccnc3)nn(C)c2C1.O=C(O)C(F)(F)F`, the “Percent Effect” value turned out to be -9.207%. With `Cc1cnn(CC2CCCN2C(=O)CCc2ccncc2)c1` (stereo not drawn), the “Percent Effect” value is given as 138.1%. In the case of `O=C(O)C(F)(F)F.O=C(c1ccco1)N1CCCC2(CN(Cc3ccc(F)cc3)CCO2)C1` (stereo not drawn), the “Percent Effect” value is listed as -3.961%. As for `Fc1ccc(NC2CCCN(Cc3ccncc3)C2)cc1` (stereo not drawn), the figure is 7.502%; as for `O=C(O)C(F)(F)F.O=C(c1cscn1)N1CCCC2(CCN2Cc2cccc(F)c2)C1` (stereo not drawn), 96.65%; as for `CSc1c[nH]nc1NS(=O)(=O)c1cc(F)ccc1C`, -3.23%. With `CCc1nccn1C1CCCN(C(=O)c2ccc3[nH]c(=O)[nH]c3c2)C1` (stereo not drawn), the “Percent Effect” value is given as 0.4559%. `COc1ccc(C(C)N2CCC(OC)CC2)cc1Cl` (stereo not drawn): the “Percent Effect” value was found to be 17.11%.

As to `CNCC(=O)Nc1cccc(-c2cnc(NCCO)nc2)c1`, the “Percent Effect” value came out at 140.4%.

Regarding `CCS(=O)(=O)N1C[C@@H](Oc2ccccn2)[C@H]2OCCC[C@H]21.O=C(O)C(F)(F)F`, the “Percent Effect” value was -45.01%. As for `O=C(c1cccnc1N1CCOC(c2ccc(Cl)cc2)C1)N1CCCC1` (stereo not drawn), the figure is 19.68%; as for `Cc1noc(C)c1CN1CCO[C@H]2CN(Cc3cccc(F)c3)C[C@H]21.O=C(O)C(F)(F)F.O=C(O)C(F)(F)F`, 84.77%.

On to `O=S(=O)(NCC1(O)CCOc2ccccc21)c1ccc(Cl)s1` (stereo not drawn), for which the “Percent Effect” value was -0.7436%. Next, `CCCn1c(C)c(CC(=O)NC)c2c1CC(C)(C)CC2=O`: -16.12%. Take `CN(Cc1cccs1)C(=O)CN(C)C1CCc2ccccc21` (stereo not drawn): the “Percent Effect” value amounted to 8.524%. Consider `O=S1(=O)CCC(n2cc(CNCC3(c4ccccc4)CC3)cn2)C1` (stereo not drawn), for which the “Percent Effect” value worked out at 4.552%. Regarding `CC1CC2(CCN(C(=O)c3c[nH]cn3)CC2)c2ccccc21` (stereo not drawn), the “Percent Effect” value is recorded as 62.95%. Next, `CSCC(CCO)NC(=O)Nc1cc(C)ccc1C` (stereo not drawn): -5.082%; `CCOCC(O)CN1CCN(C(=O)c2cc(F)cc(F)c2)CC1` (stereo not drawn): 99.72%. Next, `O=C(NCCNc1ncccn1)C1CCCC1`: 120%. As for `COC(=O)CCCn1ccnc1-c1ccccc1`, the “Percent Effect” value is 2.023%. As for `Cn1nc2c(cc1=O)CN(Cc1nnc(-c3ccc(F)cc3)o1)CC2`, the figure is -3.918%. Next, `Cc1nc(CN2CCc3ncnc(-c4ccncc4)c3CC2)cs1.O=C(O)C(F)(F)F.O=C(O)C(F)(F)F`: -2.21%; `CN(C)Cc1cc(=O)n2c(n1)CN(C(=O)c1ccc[nH]1)CCC2.O=C(O)C(F)(F)F`: 95.26%.

As for `COc1cc(C(C)=O)ccc1OCC(=O)c1cccn1C`, the “Percent Effect” value turned out to be 70.23%. Turning to `COc1cc(N2C[C@H]3CN(CC(=O)N(C)C)C(=O)[C@H]3C2)ncn1`, the “Percent Effect” value worked out at -6.391%. As to `Cc1noc(C)c1CN1CCC2(CC1)CC(Oc1cccnc1)C2.O=C(O)C(F)(F)F.O=C(O)C(F)(F)F`, the “Percent Effect” value is recorded as 7.225%. Next, `O=C(CN1CCN(c2ccc3nncn3n2)CC1)NC1CCCCC1`: 14.04%; `COCCNC(=O)[C@H]1CO[C@H]2CCN(Cc3cccs3)C[C@H]2C1`: 107.4%.

In the case of `CN1CCCCC12CCN(c1nncs1)CC2.O=C(O)C(F)(F)F`, the “Percent Effect” value was found to be -22.78%. Regarding `CNc1nc(CNC(=O)Nc2cccc(F)c2C)cs1`, the “Percent Effect” value is reported as -1.885%. Next, `CCCSCC(=O)NCc1cccc(CN(C)CC)c1`: 105%; `CC(=O)N1CCC(C(=O)NCCN2CCCC(C)C2)CC1` (stereo not drawn): 4.421%. As for `Cc1nc(CN2CCC3(CCCN(Cc4ccoc4)C3)C2=O)cs1.O=C(O)C(F)(F)F.O=C(O)C(F)(F)F` (stereo not drawn), the figure is 117.4%; as for `Cc1nc(-c2ccccc2C(=O)O)cc(C2CCN(C(C)C)C2)n1` (stereo not drawn), 107.2%; as for `CC(C)c1noc(C2CCCN2C(=O)CN2CCc3ccccc32)n1` (stereo not drawn), -3.468%.
